# ± gives the standard deviation.
# How the values were obtained:
# Conditions in all cases: modulator concentration 10 µM
# [1] = test system: RAW-Dual (murine macrophage reporter line); test: NF-kB reporter (SEAP) activity fold change vs agonist alone; higher = enhanced NF-kB activity
# Outline: (§1)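 Overnight stimulation with a PRR agonist followed pre-incubation for 1 hour at 37 °C with compound at 10 μM final. This was done in RAW-Dual murine macrophage reporter cells seeded at 50 000 per well in 384-well plates. NF-κB (SEAP, QUANTI-Blue absorbance at 620 nm) and IRF (Lucia luciferase, QUANTI-Luc luminescence) were read from the supernatant. Each reporter's fold change relative to the mean agonist-only control on the same plate was averaged over replicate plates.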
# [2] = test system: RAW-Dual (murine macrophage reporter line); test: IRF reporter (Lucia luciferase) activity fold change vs agonist alone; higher = enhanced IRF activity
# Outline: as §1
# [3] = test system: RAW-Dual (murine macrophage reporter line); test: viability score (confluency relative to resting cells, overnight) (fraction); higher = more viable, active = viable (0.7 or more)
# Outline: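 RAW-Dual macrophages in 384-well plates were incubated overnight with compound, final concentration 10 μM. Confluency images from IncuCyte were processed in IncuCyte software into two masks covering all imaged wells. The viability score is each well's confluency relative to resting cells, and a compound met the cutoff when both masks exceeded 70% of resting cells.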
# [4] = agonist: CpG ODN 1826 0.5 ug/mL
SMILES,"NF-kB reporter [1, 4]",NF-kB reporter ([1]; agonist: LPS 0.1 ug/mL),NF-kB reporter ([1]; agonist: MPLA […]),IRF reporter ([2]; agonist: 3'3'-cGAMP 10 ug/mL),IRF reporter ([2]; agonist: LPS 0.1 ug/mL),IRF reporter ([2]; agonist: MPLA […]),viability score [3]
CC(C)Sc1ccc(CC(=O)N2CCC(S(C)(=O)=O)C2)cc1 (stereo not drawn),0.975 ± 0.12,1.12 ± 0.1,0.973 ± 0.17,0.946 ± 0.053,1.12 ± 0.07,1.29 ± 0.17,0.993 (active)
Cc1nnsc1C(=O)Nc1ccccc1C(F)(F)F,1.1 ± 0.084,0.954 ± 0.077,1 ± 0.048,0.969 ± 0.039,0.993 ± 0.11,0.929 ± 0.15,1 (active)
O=[N+]([O-])c1ccc(C=CC=Nc2ccc(-c3nc4ccccc4s3)c(O)c2)cc1,0.813 ± 0.06,1.04 ± 0.067,0.971 ± 0.034,0.746 ± 0.042,0.973 ± 0.082,0.946 ± 0.079,0.994 (active)
N[C@H](Cc1ccccc1)C(=O)O,0.958 ± 0.074,1.05 ± 0.052,0.958 ± 0.025,0.895 ± 0.076,0.988 ± 0.049,1.11 ± 0.14,1 (active)
COc1ccc(NCN2C(=O)c3ccccc3C2=O)c(OC)c1,0.844 ± 0.066,0.972 ± 0.058,1.08 ± 0.1,0.911 ± 0.044,1.42 ± 0.084,1.61 ± 0.21,0.991 (active)
Cc1ncn(CCNC(=O)Nc2ccc(OC(F)(F)F)cc2)c(=O)c1C,1.14 ± 0.077,1.08 ± 0.088,1.01 ± 0.061,0.901 ± 0.035,1.06 ± 0.05,1.11 ± 0.25,0.998 (active)
CCCCCCOc1ccc(N2C(=O)CC(N3CCN(Cc4ccc5c(c4)OCO5)CC3)C2=O)cc1 (stereo not drawn),0.919 ± 0.073,1.07 ± 0.075,0.9 ± 0.055,0.929 ± 0.032,1.38 ± 0.17,1.32 ± 0.12,0.991 (active)
COC(=O)CCS(=O)(=O)c1ccc2ccccc2c1,0.886 ± 0.055,1.01 ± 0.1,1.05 ± 0.091,1.08 ± 0.059,1.31 ± 0.16,1.06 ± 0.095,0.995 (active)
Brc1ccc2ncnc(N3CCOCC3)c2c1,1.17 ± 0.097,1.39 ± 0.098,1.13 ± 0.05,0.357 ± 0.087,0.515 ± 0.039,0.592 ± 0.084,1 (active)
OCCN1CCN(CCCN2c3ccccc3Sc3ccc(Cl)cc32)CC1,1.21 ± 0.051,0.614 ± 0.069,0.894 ± 0.077,3.18 ± 0.17,1.32 ± 0.18,1.49 ± 0.42,0.907 (active)
CCOc1ccc(CN(CCc2ccc3c(c2)OCO3)Cc2ccc3ccccc3c2)cc1,0.733 ± 0.083,0.954 ± 0.063,0.781 ± 0.053,0.197 ± 0.0058,1.54 ± 0.2,1.2 ± 0.16,0.989 (active)
O=c1[nH]c(=O)n(C2CC(O)C(CO)O2)cc1F (stereo not drawn),1.67 ± 0.13,0.714 ± 0.057,0.978 ± 0.1,0.321 ± 0.025,0.684 ± 0.14,0.545 ± 0.12,1.04 (active)
COc1cc2nccc(Oc3ccc(NC(=O)Nc4cc(C)on4)c(Cl)c3)c2cc1OC,0.178 ± 0.022,0.66 ± 0.062,0.639 ± 0.057,0.626 ± 0.028,0.938 ± 0.066,1.02 ± 0.1,1 (active)
CC1(C)NC(=O)N(c2ccc([N+](=O)[O-])c(C(F)(F)F)c2)C1=O,1.26 ± 0.41,1.11 ± 0.23,0.897 ± 0.052,0.868 ± 0.035,1.17 ± 0.21,1.25 ± 0.2,0.968 (active)
Cl.Nc1ccn([C@@H]2O[C@H](CO)[C@@H](O)[C@@H]2O)c(=O)n1,1.61 ± 0.12,1.13 ± 0.068,1.06 ± 0.047,0.87 ± 0.13,1.03 ± 0.1,0.8 ± 0.079,0.579 (inactive)
CC(C)(C)c1cc(C(=O)Oc2cccc3cccnc23)cc(C(C)(C)C)c1,0.895 ± 0.05,0.976 ± 0.06,0.923 ± 0.064,0.938 ± 0.034,1.25 ± 0.097,1.23 ± 0.12,1 (active)
OC1(c2ccc(Cl)c(C(F)(F)F)c2)CCN(CCCC(c2ccc(F)cc2)c2ccc(F)cc2)CC1,0.101 ± 0.0057,0.173 ± 0.12,0.103 ± 0.0063,0.0719 ± 0.0038,0.145 ± 0.11,0.0408 ± 0.004,0.0235 (inactive)
CN(C)c1ccc(C2N(C)c3ccccc3N2C)cc1,1.2 ± 0.19,1.69 ± 0.13,2.19 ± 0.2,0.939 ± 0.031,1.88 ± 0.23,1.94 ± 0.25,0.858 (active)
Nc1ncnc2c1ncn2C1OC(CO)C(O)C1O (stereo not drawn),0.951 ± 0.078,0.93 ± 0.079,1.29 ± 0.13,1.15 ± 0.043,1.2 ± 0.22,1.23 ± 0.27,1.04 (active)
Cn1cc(-c2cc(CNC(=O)c3cncc(Br)c3)ccn2)cn1,0.92 ± 0.041,1.05 ± 0.1,1.15 ± 0.065,0.872 ± 0.057,1.1 ± 0.17,1.3 ± 0.41,0.943 (active)
O=C(Nc1ccc(F)c(F)c1)c1ccnc(OCC2CCOCC2)c1,1.15 ± 0.07,0.969 ± 0.084,0.908 ± 0.046,0.856 ± 0.051,1.16 ± 0.14,1.26 ± 0.36,0.995 (active)
CCC(=O)Nc1ccc(S(=O)(=O)N2CCC(Oc3ncnc(CC)c3F)C2)c(C)c1 (stereo not drawn),1 ± 0.043,1.06 ± 0.087,1.2 ± 0.083,0.919 ± 0.055,1.24 ± 0.21,1.34 ± 0.4,0.992 (active)
CC(=O)N1CCN(c2ccc(OCC3COC(Cn4ccnc4)(c4ccc(Cl)cc4Cl)O3)cc2)CC1 (stereo not drawn),0.669 ± 0.058,1.1 ± 0.085,1.08 ± 0.023,1.07 ± 0.059,1.14 ± 0.12,1.18 ± 0.11,0.92 (active)
Cc1cccc(-c2cc3nc(C)c(Cl)c(O)n3n2)c1,1.04 ± 0.058,1.04 ± 0.091,0.948 ± 0.025,1.04 ± 0.039,1 ± 0.1,1.04 ± 0.24,0.996 (active)

# Source: the supplement of paper PMC10646978
